Assay [1] concerns MKL-1. The assay can be described thus: qHTS assay to identify novel small-molecules to repurpose for Merkel cell carcinoma treatment (AID 1296009). Note: nearly all actives have a fitted effect of over 60% in size. Conditions: MCC and control cell lines, CellTiter-Glo viability, 72 h; series mostly up to 46 µM. The essentials: (§1)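 qHTS format: cells treated with library compounds in DMSO across 8 (NPC) or 11 (MIPE) concentrations. Readout after 72 hr at 37 degree celsius was CellTiter-Glo luminescence.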
(In general: qHTS replaces the single test concentration by a dilution series.)

The test system of assay [2] is MKL-2. The assay is described as above. Conditions: MCC and control cell lines, CellTiter-Glo viability, 72 h; series mostly up to 46 µM. The gist of the method: as §1
Assay [3] relates to UISO. The assay is described as above. Conditions: MCC and control cell lines, CellTiter-Glo viability, 72 h; series mostly up to 46 µM. The gist of the method: as §1
For assay [4], the system named is WaGa. Described as above. Conditions: MCC and control cell lines, CellTiter-Glo viability, 72 h; series mostly up to 46 µM. The gist of the method:
as §1
Background: In ATP-based viability assays light output follows the ATP content of the culture.

Assay [5] relates to C33A. The experiment in a line: Primary qHTS to identify gynecologic anti-cancer compounds using libraries of approved drugs and bioactive compounds (AID 1345084). Note: nearly all actives have a fitted effect of over 55% in size. Note: potency is the fitted concentration of half-maximal effect. Conditions: Gynecologic cancer cell panel viability, ATPlite luminescence, 48 h; series mostly up to 57.5 µM. The gist of the method: (§2)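 Cells, 1,000 per well, plated 16 h, then exposed 48 h at 37 C to compounds. Viability by ATPlite luminescence after 15 min at room temperature.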

Assay [6] relates to CAOV3. Described as above. Conditions: Gynecologic cancer cell panel viability, ATPlite luminescence, 48 h; series mostly up to 57.5 µM. The gist of the method: as §2
The test system of assay [7] is CASKI. Described as above. Conditions: Gynecologic cancer cell panel viability, ATPlite luminescence, 48 h; series mostly up to 57.5 µM. The essentials: as §2
Assay [8] deals with Es-2. The description is as above. Conditions: Gynecologic cancer cell panel viability, ATPlite luminescence, 48 h; series mostly up to 57.5 µM. The gist of the method: as §2
Assay [9] concerns HeLa. The description is as above. Conditions: Gynecologic cancer cell panel viability, ATPlite luminescence, 48 h; series mostly up to 57.5 µM. The essentials:
as §2

Assay [10] relates to Hek293T. The description is as above. Conditions: Gynecologic cancer cell panel viability, ATPlite luminescence, 48 h, control line for the selectivity index; series mostly up to 57.5 µM. The essentials:
as §2

The subject of assay [11] is JEG-3. The description is as above. Conditions: Gynecologic cancer cell panel viability, ATPlite luminescence, 48 h; series mostly up to 57.5 µM. The gist of the method: as §2
Assay [12] deals with OV90. The assay is described as above. Conditions: Gynecologic cancer cell panel viability, ATPlite luminescence, 48 h; series mostly up to 57.5 µM. The gist of the method:
as §2

Assay [13] relates to PA-1. Described as above. Conditions: Gynecologic cancer cell panel viability, ATPlite luminescence, 48 h; series mostly up to 57.5 µM. The gist of the method: as §2
Assay [14] has as its system SKOV3. The description is as above. Conditions: Gynecologic cancer cell panel viability, ATPlite luminescence, 48 h; series mostly up to 57.5 µM. The gist of the method:
as §2

The test system of assay [15] is Tov112D. The description is as above. Conditions: Gynecologic cancer cell panel viability, ATPlite luminescence, 48 h; series mostly up to 57.5 µM. The essentials:
as §2

In assay [16] the test system is Tov-21-G. The description is as above. Conditions: Gynecologic cancer cell panel viability, ATPlite luminescence, 48 h; series mostly up to 57.5 µM. The gist of the method: as §2

Results filed as inconclusive are left out. Values without a mark were called inactive. The source made the active and inactive calls. Calls come from the whole dose curve; as a rule, active = well fitted curve in the direction sought with a large enough effect; inconclusive = small, poorly fitted or top-dose-only effect, or another doubt; inactive = no such curve, though single readings can be large; an effect the other way counts as inactive or inconclusive.

Take `COc1cc(F)c(C(C)C)cc1-c1ccc(C(F)(F)F)cc1CN1C(=O)O[C@H](c2cc(C(F)(F)F)cc(C(F)(F)F)c2)[C@@H]1C`: the Potency entry in [1], in [2], in assay [3] and in assay [4] was “inactive” each time.
As to `CC=C1C2C=C(C)CC1(N)c1ccc(=O)[nH]c1C2` (stereo not given), the Potency result in assay [1], in assay [2], in [3] and in assay [4] was “inactive” each time.
For `CC[C@H](C=C[C@@H](C)[C@H]1CC[C@H]2[C@@H]3CC=C4C[C@@H](O)CC[C@]4(C)[C@@H]3CC[C@]12C)C(C)C`, the Potency result in assay [1], in assay [2], in assay [3] and in assay [4] was “inactive” in each case.
Regarding `CN1CCN(c2cccc(Nc3nc4c(-c5ccc(S(C)(=O)=O)cc5)cccn4n3)c2)CC1`, the Potency result in [1], in assay [2], in assay [3], in [4], in assay [5] and in [6] was “inactive” each time. In addition, the Potency result in assay [7], in [8], in [9], in assay [10], in [11] and in [12] was “inactive” in each case. Besides, the Potency result in [13] and in [15] was “inactive” in each case. Further, the Potency in assay [14] was 2.82 µM (active).
For the molecule `CC(C)(C)c1nc(-c2cccc(NS(=O)(=O)c3c(F)cccc3F)c2F)c(-c2ccnc(N)n2)s1`, the Potency result in assay [1], in assay [2], in assay [3], in assay [4], in assay [7] and in assay [9] was “inactive” throughout. Further, the Potency entry in [10], in [11], in assay [12], in assay [13] and in assay [15] was “inactive” throughout.
For the molecule `N#Cc1ccc(Oc2ccc3c(c2)COB3O)cc1`, the Potency result in assay [1], in assay [2], in assay [3], in assay [4], in [5] and in [6] was “inactive” each time. The Potency result in assay [7], in [8], in assay [10], in assay [11], in assay [12] and in assay [13] was “inactive” throughout. The Potency result in assay [14], in assay [16] and in assay [15] was “inactive” throughout.
Take `O=C(Nc1cccc(C(F)(F)F)c1)Nc1cc(S(=O)(=O)NC2CC2)ccc1-c1ccsc1`: the Potency result in [1], in assay [2], in assay [3], in assay [4], in [5] and in assay [6] was “inactive” in each case. Also, the Potency entry in assay [7], in assay [8], in [9], in assay [10], in assay [11] and in assay [12] was “inactive” throughout. Moreover, the Potency entry in [13], in assay [14], in [16] and in [15] was “inactive” in each case.
As for `Cc1ccc2c(c1)c1c(n2CCc2ccc(C)nc2)CCN(C)C1`, the Potency entry in [1], in assay [2], in assay [3], in assay [4], in assay [9] and in [11] was “inactive” in each case. Also, the Potency entry in [12] is “inactive”.
For `CCN1C[C@H](C)n2c(c(O)c3c(=O)n(Cc4ccc(F)c(Cl)c4)nc(C(=O)NC)c32)C1=O`, the Potency result in assay [1], in assay [2], in [3], in [4], in [5] and in assay [7] was “inactive” throughout. The Potency entry in [8], in [9], in [10], in [11], in assay [12] and in [13] was “inactive” throughout. Moreover, the Potency entry in assay [14], in assay [16] and in assay [15] was “inactive” throughout.
Consider `CCC(=C(c1ccc(O)cc1)c1ccc(OCCNC)cc1)c1ccccc1`, for which the Potency entry in [1], in assay [2], in [3] and in assay [4] was “inactive” each time.
In the case of `COc1nccc(-c2c(-c3ccc(F)cc3)ncn2C2CCNCC2)n1`, the Potency entry in assay [1], in assay [2], in [3], in assay [4], in assay [5] and in assay [7] was “inactive” each time. For the same molecule, the Potency result in assay [8], in [9], in assay [10], in assay [11], in assay [14] and in assay [15] was “inactive” throughout.
Consider `OC[C@H]1O[C@@H](OCCc2ccc(O)cc2)[C@H](O)[C@@H](O)[C@H]1O`, for which the Potency entry in [1], in assay [2], in assay [3], in assay [4], in assay [5] and in [6] was “inactive” in each case. Further, the Potency entry in assay [7], in assay [8], in assay [9], in assay [10], in [11] and in assay [12] was “inactive” in each case. The Potency entry in assay [13], in assay [14], in [16] and in assay [15] was “inactive” each time.
`CNc1nc(Nc2ccc(C(=O)N3CCOCC3)cc2OC)ncc1Cl`: the Potency result in assay [1], in assay [2], in assay [3], in assay [4], in assay [5] and in assay [7] was “inactive” throughout. The Potency entry in assay [8], in assay [9], in assay [10], in assay [13], in assay [14] and in assay [16] was “inactive” each time. Further, in assay [15], the Potency result was “inactive”.
With `COc1cc2ncn(-c3cc(OCc4ccccc4S(C)(=O)=O)c(C#N)s3)c2cc1OC`, the Potency result in assay [1], in [2], in [3] and in [4] was “inactive” in each case.
`CC(=O)Nc1cccc(-n2c(=O)n(C3CC3)c(=O)c3c(Nc4ccc(I)cc4F)n(C)c(=O)c(C)c32)c1`: the Potency result in [1], in assay [2], in assay [3], in assay [4], in [5] and in assay [6] was “inactive” in each case. Further, the Potency result in [7], in assay [9], in assay [10], in [11], in assay [13] and in assay [14] was “inactive” throughout. In addition, the Potency result in assay [16] and in assay [15] was “inactive” in each case.
As to `C[C@H](c1ccc(F)cc1CCCC(=O)O)N(c1cc(F)ccc1F)S(=O)(=O)c1ccc(Cl)cc1`, the Potency entry in assay [1], in [2], in [3], in assay [4], in assay [5] and in assay [7] was “inactive” each time. Further, the Potency result in assay [8], in [9], in assay [10], in [11], in [12] and in [16] was “inactive” each time. Also, the Potency entry in [15] was “inactive”.
For the molecule `Cc1nc(C(=O)NCC(=O)O)c(O)c2ccc(Oc3ccccc3)cc12`, the Potency entry in assay [1], in [2], in assay [3], in assay [4], in assay [5] and in [7] was “inactive” each time. Further, the Potency entry in assay [8], in assay [9], in [10], in assay [11], in assay [12] and in assay [13] was “inactive” in each case. Further, the Potency result in assay [16] and in [15] was “inactive” throughout.
With `Cc1c(-c2cccc3c(CCCOc4cccc5ccccc45)c(C(=O)O)n(Cc4cccnc4)c23)c(COc2ccc(N3CCN([S+](=O)([O-])N(C)C)CC3)cc2)nn1C`, the Potency result in assay [1], in assay [2], in [3] and in assay [4] was “inactive” throughout.

These data come from PubChem BioAssay (NCATS).
